Test results reported in PubChem BioAssay AID376 (PDSP, 2006).
Screen size: about 2,000 compounds; about 250 (12%) were called active. Many of the other results were omitted from the sample, so actives are more common in it than they were. Unmarked numbers belong to inactive results. Cut-off read from the data, not from the text of the source: active = hERG blockade below about -20% or above about 20%; inactive = in between.

Biological target: Voltage-gated inwardly rectifying potassium channel KCNH2 (Homo sapiens) (UniProt Q12809)
Sequence (Q12809 whole entry, looked up): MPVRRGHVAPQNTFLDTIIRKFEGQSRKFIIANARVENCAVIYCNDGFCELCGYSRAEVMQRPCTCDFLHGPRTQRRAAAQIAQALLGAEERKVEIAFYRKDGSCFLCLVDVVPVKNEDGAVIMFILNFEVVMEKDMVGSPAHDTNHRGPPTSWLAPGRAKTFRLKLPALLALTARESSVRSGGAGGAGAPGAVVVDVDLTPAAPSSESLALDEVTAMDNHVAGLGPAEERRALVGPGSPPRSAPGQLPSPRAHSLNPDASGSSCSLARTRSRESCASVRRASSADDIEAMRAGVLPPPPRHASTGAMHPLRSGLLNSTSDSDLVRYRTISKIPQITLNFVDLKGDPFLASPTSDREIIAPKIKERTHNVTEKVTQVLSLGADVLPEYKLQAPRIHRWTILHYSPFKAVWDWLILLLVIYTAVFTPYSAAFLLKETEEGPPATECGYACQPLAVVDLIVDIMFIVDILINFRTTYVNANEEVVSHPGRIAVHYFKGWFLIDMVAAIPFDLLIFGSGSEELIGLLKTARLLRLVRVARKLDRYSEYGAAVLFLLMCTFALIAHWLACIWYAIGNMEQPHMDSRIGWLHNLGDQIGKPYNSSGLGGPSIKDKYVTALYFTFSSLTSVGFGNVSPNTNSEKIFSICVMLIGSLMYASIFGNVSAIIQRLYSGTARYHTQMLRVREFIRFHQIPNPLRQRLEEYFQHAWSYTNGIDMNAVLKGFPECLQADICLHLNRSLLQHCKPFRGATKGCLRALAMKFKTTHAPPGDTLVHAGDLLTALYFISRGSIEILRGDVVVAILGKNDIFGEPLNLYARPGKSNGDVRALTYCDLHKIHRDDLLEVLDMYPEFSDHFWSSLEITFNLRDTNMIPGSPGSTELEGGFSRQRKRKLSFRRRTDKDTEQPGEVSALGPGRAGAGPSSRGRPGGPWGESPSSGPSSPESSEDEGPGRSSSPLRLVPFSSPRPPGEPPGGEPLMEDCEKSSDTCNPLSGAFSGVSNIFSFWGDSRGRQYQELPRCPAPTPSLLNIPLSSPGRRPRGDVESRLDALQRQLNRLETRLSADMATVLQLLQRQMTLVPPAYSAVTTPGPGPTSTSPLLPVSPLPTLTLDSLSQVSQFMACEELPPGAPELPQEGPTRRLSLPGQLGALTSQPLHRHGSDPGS
Test: KCNH2 potassium channel function modulators, cell-based (AID 376);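 note: 0% = buffer alone and 100% = reference blocker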
Details: hERG-expressing cells, channel activity single-concentration screen; concentration not given here

SMILES	hERG blockade
CC(C)CCNc1ncnc2[nH]ncc12	0.816%
Cn1c(CC(O)c2nc3ccccc3n2C)nc2ccccc21 (stereo unspecified)	-5.68%
O=C(O)CCSCc1ccccc1	-0.0927%
CC(C(=O)c1ccccc1)C(c1ccccc1)N1CCOCC1 (stereo unspecified)	-13.1%
O=C(O)c1cc(Cl)cc(Cc2cc(Cl)cc(C(=O)O)c2O)c1O	17.1%
CN1CCN(CCCN)CC1	-1.63%
Cc1ccc(S(=O)(=O)NC(C(=O)O)C(C)C)cc1 (stereo unspecified)	0.497%
O=CNC(Cc1cnc[nH]1)C(=O)O (stereo unspecified)	-6.41%
CN(C)Cc1cc(C(C)(C)C)cc(CN(C)C)c1O	6.58%
CN1CCN(CCCNN)CC1	-5.53%
CC(C(=O)c1ccncc1)c1ccccn1 (stereo unspecified)	-1.76%
CC(=O)OC1CCC2(C)C(=CCC3C2CCC2(C)C(C(C)C(=O)O)CCC32)C1 (stereo unspecified)	-4.67%
O=C(NC1(C(=O)O)CC1c1ccccc1)c1ccccc1 (stereo unspecified)	6.62%
NCC(=O)Nc1ccccc1	5.81%
O=C(O)c1ccccc1C(=O)c1ccc2c(c1)Cc1ccccc1-2	-16.1%
NC(=O)SCC(=O)Nc1ccc2ncccc2c1	8.17%
CSc1ccc2c(c1)N(CCCN(C)C)c1ccccc1S2	90.6% (active)
CC1(C)N=C(N)N=C(N)N1c1cccc(OCc2cccc(N)c2)c1	4.96%
CC(C)NCCC(O)c1cc2ccccc2o1 (stereo unspecified)	7.89%
O=C(O)c1c[nH]c2c(ccc3[nH]cc(C(=O)O)c(=O)c32)c1=O	22.9% (active)
CC1(C)N=C(N)N=C(N)N1c1cccc(OCc2cccc([N+](=O)[O-])c2)c1	-1.1%
Cc1c(S(=O)(=O)O)ccc(N=Nc2c(O)c(C(=O)O)cc3ccccc23)c1Cl	2.42%
CN1CCN(CC(=O)Nc2cccc3ccccc23)CC1	8.36%
N=C1C(O)C2(I)c3ccccc3N3C(=N)C(O)C4c5ccccc5N1C4C32 (stereo unspecified)	35.8% (active)
N#Cc1c(NC(=O)C(F)(F)F)sc2c3c(=O)c4ccccc4c(=O)c=3oc3ccccc3c12	59% (active)
C[N+](C)(C)c1ncnc2c1ncn2C1CC(O)C(CO)O1 (stereo unspecified)	-5.95%

SMILES	hERG blockade
S=C1NC(c2ccccc2)NC(c2ccccc2)S1 (stereo unspecified)	8.24%
O=S(=O)(c1ccc(Br)cc1)N1CCN(S(=O)(=O)c2ccc(Br)cc2)CC1	11.5%
O=[N+]([O-])c1ccc(CS(=O)Cc2ccccc2)cc1 (stereo unspecified)	8.1%
CC1(C(=O)O)CCCC1C(=O)O (stereo unspecified)	0.951%
Nc1ccn(C2OC(COP(=O)(O)O)C(O)C2O)c(=O)n1 (stereo unspecified)	-9.61%
C[N+](C)([O-])Cc1cc(-c2ccccc2)ccc1O	-15.8%
O=C(O)c1ccc(S(=O)(=O)N=Nc2c(O)[nH]c3ccccc23)cc1	-4.01%
CCC1(O)C(=O)OCc2c1cc1n(c2=O)Cc2cc3c(CN(C)C)c(O)ccc3nc2-1 (stereo unspecified)	21.4% (active)
CC1Oc2ccc(C(=O)CC(C(=O)O)c3ccc4c(c3)OCO4)cc2O1 (stereo unspecified)	-27.6% (active)
O=C1c2ccccc2C(=O)c2c(Nc3ccc4c5c(cccc35)C(=O)c3ccccc3-4)cccc21	-13.6%
O=C1C=C(Nc2nc(C(=O)O)cc(=O)[nH]2)c2ccccc2C1=O	2.16%
CC(=Cc1ccc(Cl)cc1)C(C)(C)C(=O)O	-2.46%
CCCCNS(=O)(=O)c1n[nH]c(=O)[nH]c1=O	-14.2%
Cc1ccc(CN2CCN(Cc3ccc(C)o3)C(C)C2)o1 (stereo unspecified)	0.417%
OCC1OC(n2cnc3c(C=C(O)c4ccccc4)ncnc32)C(O)C1O (stereo unspecified)	9.21%
O=C(O)C(Cc1ccc(O)c([N+](=O)[O-])c1)N1C(=O)c2ccccc2C1=O (stereo unspecified)	-10.2%
COc1ccc(-c2cc(C(O)C3CCCCN3)c3ccccc3n2)cc1 (stereo unspecified)	72.7% (active)
Oc1c(Br)cc(Br)cc1CN(Cc1cc(Br)cc(Br)c1O)C1CCCCC1	-7.44%
[N-]=[N+]=Nc1ccccc1-c1ccccc1[N+](=O)[O-]	-19.7%
CC(C)C12CCC3(CCC4C(C)(C(=O)O)CCCC4(C)C3C1)C(CN)C2 (stereo unspecified)	-4.91%
NCCSCC(N)C(=O)O (stereo unspecified)	1.01%
O=C(O)c1cccc(N=Nc2c(S(=O)(=O)O)ccc3c2C(=O)c2ccccc2C3=O)c1O	6.27%
O=C(O)c1c(-c2nccc3ccccc23)[nH]c(-c2ccccc2)c1S(=O)(=O)O	-1.08%
COc1cc(NCCC(=O)O)c2ncccc2c1	11.9%
O=P(O)(O)OC1OC(CO)C(O)C(O)C1O (stereo unspecified)	-24.6% (active)
CCN(CC)CC(O)c1ccc2ccc3ccccc3c2c1 (stereo unspecified)	-73.4% (active)

SMILES	hERG blockade
O=C(O)C1C2CCC(O2)C1C(=O)NCc1cccnc1 (stereo unspecified)	-25.3% (active)
C[N+](C)(C)CC(=O)NN=Cc1c(O)ccc2ccccc12	-4.06%
[O-][n+]1c(CN2CCCCC2)nc2cccc3c2c1-c1ccccc1-3	41.6% (active)
O=C(O)c1ccccc1-c1ccccc1C(=O)Nc1ccc2c(c1)Cc1cc(F)ccc1-2	-4.28%
O=C(O)c1cc(N=Cc2ccccc2O)cc(C(=O)O)c1	-2.64%
Cc1cc2c(cc1C)NC1=C(N2)OC(c2c[nH]c3ccc(COc4ccccc4)cc23)C1=O (stereo unspecified)	-6.35%
O=c1[nH][nH]c(=S)c(=O)[nH]1	4.97%
O=c1ccc(-c2ccccc2)n[nH]1	17.2%
OCCn1cnc2c(SCc3ccccc3)ncnc21	-7.5%
NS(=O)(=O)c1ccc(N=C2C(=O)Nc3ccccc32)cc1	-20.3% (active)
N=c1ccn2c(n1)OC1C(OP(=O)(O)O)C(CO)OC12 (stereo unspecified)	-24.7% (active)
Cc1cc2ccccc2c[n+]1CC(O)C[n+]1cc2ccccc2cc1C	26.1% (active)
CC1(C)OCC(C2OC3OC(C)(C)OC3C2N)O1 (stereo unspecified)	-5.67%
ClC(Cl)(Cl)C(N1CCN(c2ccccc2)CC1)N1CCN(c2ccccc2)CC1	3.84%
O=S(=O)(O)n1ccnc1 (tested in a mixture with another compound)	-15.4%
O=C1c2ccccc2-c2ccc(NC(=O)C3CCCCC3C(=O)O)cc21 (stereo unspecified)	1.13%
O=C(O)C(Cc1ccccc1)N1C(=O)c2ccccc2C1=O (stereo unspecified)	13.1%
C=C(Br)CN(C)CC(=C)Br	-27.2% (active)
c1cc(CNCCN2CCNCC2)ccn1	-17.5%
Cc1cc(CN2CCCCC2)c(O)c(CN2CCCCC2)c1	8.76%
c1ccc([P+](CC[P+](c2ccccc2)(c2ccccc2)c2ccccc2)(c2ccccc2)c2ccccc2)cc1	11.7%
Clc1ccc2c(NC3CCC(N4CCCCC4)CC3)ccnc2c1 (stereo unspecified)	53.4% (active)
O=C(O)C(CCc1ccccc1)N1C(=O)c2ccccc2C1=O (stereo unspecified)	0.137%
O=C(O)C1CCCCC1c1c2ccc(=O)c(O)c-2oc2c(O)c(O)ccc12 (stereo unspecified)	-2.68%
Cc1cccc(C(=O)O)c1CC1NCCC2c3ccccc3NC12 (stereo unspecified)	32.1% (active)
Oc1c(C(Nc2ccccn2)c2ccccc2)ccc2cccnc12 (stereo unspecified)	12.1%

SMILES	hERG blockade
CS(=O)(=O)N(CC(=O)O)Cc1ccccc1	12.2%
CC12CCC3c4ccc(OCC(=O)O)cc4CCC3C1CCC2=O (stereo unspecified)	-7.52%
CCN(CC)COC(=S)S	-4.52%
COc1ccc2nccc(SCC(=O)O)c2c1	-9.78%
CC1=NN(c2ccc(S(=O)(=O)O)cc2)C(=O)C1=Cc1ccc(Cl)cc1	41% (active)
S=C(S)NCCN1CCNCC1	6.35%
CC12CCC(O)CC1CCC1C2CCC2(C)C(c3cc(C(F)(F)F)n[nH]3)CCC12 (stereo unspecified)	8.14%
COC(NC(N)=O)C(=O)O (stereo unspecified)	6.05%
CC(C)C(N)(C(=O)O)c1ccccc1 (stereo unspecified)	-5.81%
Nc1nc(SCc2ccccc2)c2ncn(Cc3ccccc3)c2n1	-3.09%
Cn1c(=O)c2c(ncn2CN2CCN(Cn3cnc4c3c(=O)n(C)c(=O)n4C)CC2)n(C)c1=O	0.775%
COc1ccc(C=C(C#N)C(N)=O)cc1OC	4.46%
CC1CCCC=CC2CC(OC(=O)CN(C)C)CC2C(O)C=CC(=O)O1 (stereo unspecified)	-21.9% (active)
C=C(C)CN(CC#N)CC(=C)C	-3.17%
O=C1CNCCCN2CCN(CCCNCC(=O)Nc3ccc(cc3)S(=O)(=O)c3ccc(cc3)NC(=O)CNCCCN3CCN(CCCNCC(=O)Nc4ccc(cc4)S(=O)(=O)c4ccc(cc4)N1)CC3)CC2	5.8%
CCCCN1CSC(=S)N(Cc2ccccc2)C1	13.4%
NC(=O)N=C(N)NC(=O)c1ccccc1	-1.06%
CC(N)C(N)=NO (stereo unspecified)	-3.44%
C=CCNS(=O)(=O)c1ncnc2nc[nH]c12	-2.53%
O=C(O)C=CC=Cc1ccc2c(c1)OCO2	-8.5%
O=C(O)c1cc(-c2ccc3cc4c(cc3c2)OCO4)nc2ccccc12	17.2%
COc1ccc(C(C)c2cc3c(cc2O)OCO3)cc1 (stereo unspecified)	30% (active)
CC(=O)OC1CCC2(C)C(=CCC3C2CCC2(C)C3CC3OC4(CCC(C)CN4)C(C)C32)C1 (stereo unspecified)	-9.31%
